SF1 inhibitor: inhibitors of human nuclear receptor SF-1; CHO-K1 Gal4-SF-1 LBD luciferase reporter; 0.55% of 65,000 active; inhibition, % at 10 µM;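 active = inhibition above the mean inhibition of all tested compounds plus 3 SD, cut at about 48% in these data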;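 also: 0% = SF-1 transfected cells with DMSO and 100% = mock-transfected cells lacking SF-1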
Target sequence (Q13285 whole entry, looked up, the tested form may be a part): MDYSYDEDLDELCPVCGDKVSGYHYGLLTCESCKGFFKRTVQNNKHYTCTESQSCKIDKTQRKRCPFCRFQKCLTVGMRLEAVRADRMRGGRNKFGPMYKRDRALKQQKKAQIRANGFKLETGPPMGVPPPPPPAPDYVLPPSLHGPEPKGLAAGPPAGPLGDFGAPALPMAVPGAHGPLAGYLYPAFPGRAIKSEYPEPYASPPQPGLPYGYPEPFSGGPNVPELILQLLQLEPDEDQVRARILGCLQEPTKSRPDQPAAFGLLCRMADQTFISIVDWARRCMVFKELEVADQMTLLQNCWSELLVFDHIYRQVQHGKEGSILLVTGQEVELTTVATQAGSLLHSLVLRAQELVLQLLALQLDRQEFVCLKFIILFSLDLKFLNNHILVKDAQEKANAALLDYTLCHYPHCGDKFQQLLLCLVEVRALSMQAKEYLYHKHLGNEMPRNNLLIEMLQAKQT
Numbers without * were called inactive. This excerpt belongs to a sample that is enriched for hits.

SMILES | SF1 inhibitor
CCCn1c(NC(=O)C2CCN(S(=O)(=O)c3cccs3)CC2)nc2ccccc21 | 20.0
COc1cccc(C(=O)Cn2c(Br)nc3c2c(=O)n(C)c(=O)n3C)c1 | 12.0
Cc1ccc(-n2ncc3c(N4CCCC(C)C4)ncnc32)c(C)c1 (centres undefined) | -58.7
O=C(CN1C(=O)CCSc2ccccc21)Nc1cccc(F)c1 | 0.2
O=C(NCc1ccccn1)C1CC(=O)N(C2CCCC2)C1 (centres undefined) | -8.2
COc1ccccc1CC1(C)NC(=O)N(CC(=O)N2CC(C)OC(C)C2)C1=O (centres undefined) | 3.6
O=S1(=O)C=C(Sc2nnc(-c3ccccc3)o2)c2ccccc21 | 65.6*
CC(C)N(C=O)C1(C(=O)NC2CCCCC2)CCCCC1 | -0.4
CCOCCCNc1ccc(-c2ccccc2)nn1 | -58.2
COc1ccc(CC(=O)Nc2ccc(S(=O)(=O)NCC3CCCO3)cc2)cc1 (centres undefined) | 7.1
Cc1c(S(=O)(=O)Nc2cc(Cl)ccc2Cl)c(=O)n(C)c(=O)n1C | 14.5
O=C(Nc1nc2ccccc2[nH]1)c1ccccc1F | 83.6*
c1ccc(Nc2nc3ccccc3[nH]2)nc1 | -54.7
c1ccc(N2CCN(c3nc(-c4ccccn4)nc4ccccc34)CC2)cc1 | 51.8*
CSCc1nnc(NC(=O)c2ccc(S(=O)(=O)N(CC(C)C)CC(C)C)cc2)o1 | 48.1*
Cc1ccc(CNC(=O)c2cn(C3CCCC3)c(=O)c3c2c2ccccc2n3C)o1 | 15.5
CCn1nnnc1-c1ccc(OC)c(S(=O)(=O)N2CCCCC2)c1 | -20.8
CCc1c(C)nc2ncnn2c1NCCc1ccc(OC)cc1 | 85.2*
Cc1cc(=O)oc2cc(OCC(=O)OCc3nnc(-c4ccccc4)o3)ccc12 | -6.1
O=C(Nc1cccc(C(F)(F)F)c1)C1CCN(S(=O)(=O)c2cnc[nH]2)CC1 | 2.2
COc1ccc(CCNS(=O)(=O)c2ccccc2)cc1OC | 13.0
Cc1ccc(-c2cn3nc(C)c(C)nc3n2)cc1 | 79.1*
CC1N/C(=C\C(=O)c2ccccc2)N(O)C1(C)C (centres undefined) | -30.2
CCOc1ccc(C2=Nn3c(nnc3-c3ccccc3OC)SC2)cc1 | 72.9*
CCCCOc1ccc(OC(=O)c2cccnc2)cc1 | 65.9*
SMILES | SF1 inhibitor
CCCNC(=O)c1cc(-c2ccc(Br)cc2)on1 | -57.8
Cc1ccc(-c2cc3c(nn2)-c2ccccc2C3=O)cc1 | 88.1*
Cc1cc(=O)[nH]c(N2CCN(Cc3ccccc3)CC2)n1 | -5.1
CCOC(=O)CSc1nc2cc(C(=O)NCc3ccco3)ccc2c(=O)n1-c1ccc(F)cc1 | 51.4*
O=C(Nc1ccc2c(c1)OCO2)c1c(Cl)nc2sccn12 | -66.1
O=C(c1n[nH]c(=O)c2ccccc12)N1CCN(c2ccccc2Cl)CC1 | 1.0
CCC(=O)Nc1ccc(N2CCN(C(=O)c3ccccc3C)CC2)cc1 | 4.1
CC(=O)c1cccc(NC(=O)N2CCCC2C(=O)Nc2c(C)cccc2C)c1 (centres undefined) | 23.2
c1ccc(Cn2c(-c3ccco3)nc3nc4ccccc4nc32)cc1 | -81.8
O=C(OCc1nc2ccccc2s1)C1CCN(C2=NS(=O)(=O)c3ccccc32)CC1 | -53.0
COc1cc2c(cc1NC(=O)CN1C(=O)NC3(CCc4ccccc43)C1=O)oc1ccccc12 (centres undefined) | -2.7
COc1ccc(CCNc2ncnc3c2oc2ccccc23)cc1OC | 72.5*
CCOC(=O)CSc1nnc(CNC(=O)c2ccc(OC)cc2OC)n1-c1ccc(OC)cc1 | 14.3
CCc1ccc2[nH]cc(C(=O)N3CCCCCC3)c(=O)c2c1 | 1.0
Cc1ccc(-n2ncc3c(=O)n(CC(=O)NCc4ccco4)cnc32)cc1C | -12.2
CCCC(=O)Nc1ccc(NC(=O)c2cccc(OC)c2)nc1 | -60.4
O=C(NCc1ccco1)C1CCC(CNS(=O)(=O)c2cccc3cccnc23)CC1 (centres undefined) | -6.4
CC(C)CC1NC(=O)N(CC(=O)c2ccc3c(c2)OCCO3)C1=O (centres undefined) | -83.9
CSC1=C(C#N)C(C)C2=C(CC(C)(C)CC2=O)N1 (centres undefined) | -3.2
COc1ccccc1NC(=O)N1CCN(c2ccccn2)CC1 | 13.0
C(=N\n1cnnc1)/c1cn(Cc2ccccc2)c2ccccc12 | 5.9
COc1ccccc1-c1nnc2n1N=C(c1ccc(O)c(O)c1)CS2 | 66.6*
O=C(Nc1ccc2c(c1)OCCO2)c1c(F)cccc1F | -56.1
CN1CCN(C(=O)c2cccc(COc3cc(Cl)ccc3Cl)c2)CC1 | -69.2
CN1C(=O)c2ccc(C(=O)NC3CCCCC3)cc2C1=O | -6.4
COCCN(C(=O)Nc1ccccc1)c1ccccc1C | -4.6
CCCCCCC1C(C#N)=C(N)OC2=C1C(=O)CC(C)(C)C2 (centres undefined) | -6.6
O=C(c1ccc(F)cc1F)N(Cc1ccccn1)Cc1ccco1 | -0.6
COC(=O)c1c(C)[nH]c(C(C)=O)c1C | -16.0

Screening data (PubChem BioAssay)
